{"source": "PubChem BioAssay AID1053119", "about": "(Broad Institute, 2014)", "note": "Results with a measured potency or affinity are listed apart. Inconclusive results are not listed. Calls of active or inactive are those of the source.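 Rule for the calls: active = signal loss from cell killing with fitted potency at or below twice the top valid dose; inconclusive = flat drop of 30 to 70%, or unreliable curve fit; inactive = opposite direction, flat within 30%, or weaker potency.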", "data": [{"test": "viability loss in A549 lung cancer cells – cell-based, cherry-picks, 26 µM top dose, cytotoxicity control, dose response (AID 1053119)", "conditions": "CellTiter-Glo ATP luminescence, 72 h; series mostly up to 26 µM", "values": [{"smiles": "COc1ccc(C)cc1N(CC(=O)Nc1cccc(N(C)S(C)(=O)=O)c1)S(C)(=O)=O", "outcome": "inactive"}, {"smiles": "COc1cccc(-c2ccc3c(c2)[C@H]2[C@H](CCN2S(=O)(=O)c2cccc(OC)c2)[C@H](CO)N3)c1", "outcome": "inactive"}, {"smiles": "Cc1ccccc1S(=O)(=O)N1CC[C@H]2[C@H](CO)Nc3ccc(-c4ccc(C#N)cc4)cc3[C@H]21", "outcome": "inactive"}, {"smiles": "O=C(CSc1nc2ncc(Cl)cc2[nH]1)c1c[nH]c2ccccc12", "outcome": "inactive"}, {"smiles": "c1ccc2[nH]c(SCc3cn4cccnc4n3)nc2c1", "outcome": "inactive"}, {"smiles": "O=C(CCNS(=O)(=O)c1cccc2nonc12)NC1CCCc2ccccc21", "note": "(configuration not stated)", "outcome": "inactive"}, {"smiles": "C[C@H]1CN([C@@H](C)CO)C(=O)c2cc(NC(=O)CCCN(C)C)ccc2O[C@H]1CN(C)Cc1ccc(-c2ccccc2)cc1", "outcome": "inactive"}, {"smiles": "CO[C@@H]1CN(C)C(=O)c2cc(NC(=O)Nc3ccc(Cl)c(Cl)c3)ccc2OC[C@H](C)NC[C@H]1C", "outcome": "inactive"}, {"smiles": "CCCc1cc(C(=O)OC)c(NC(=O)CCC(=O)O)s1", "outcome": "inactive"}, {"smiles": "COc1cccc(-c2ccc3c(c2)[C@H]2[C@H](CCN2S(=O)(=O)c2cccc(OC)c2)[C@@H](CO)N3)c1", "outcome": "inactive"}, {"smiles": "Cc1ccc(NC(=O)COC(=O)c2cc(Cl)ccc2[N+](=O)[O-])c(C)c1", "outcome": "inactive"}, {"smiles": "C[C@@H](O)C#Cc1ccc2c(c1)O[C@@H](CN(C)C)[C@@H](C)CN([C@@H](C)CO)S2(=O)=O", "outcome": "inactive"}, {"smiles": "COc1ccc(CCNC(=O)C2CCN(Cc3nc(-c4ccccc4F)oc3C)CC2)cc1OC", "outcome": "inactive"}, {"smiles": "C[C@H](O)C#Cc1ccc2c(c1)O[C@H](CN(C)C)[C@@H](C)CN([C@H](C)CO)S2(=O)=O", "outcome": "inactive"}, {"smiles": "COC(=O)C[C@@H]1CC[C@@H]2[C@@H](COc3ccc(NC(=O)Cc4cccs4)cc3C(=O)N2C)O1", "outcome": "inactive"}, {"smiles": "CC(=O)Nc1cccc(-c2ccnc3c2CC(C)(C(=O)Nc2cccc(C(F)(F)F)c2)O3)c1", "note": "(configuration not stated)", "outcome": "inactive"}, {"smiles": "CCc1nc2c(OCCc3cccc(OC)c3)cccn2c1N(C)C(=O)c1ccc(C)cc1", "outcome": "inactive"}, {"smiles": "C[C@H](O)C#Cc1ccc2c(c1)O[C@H](CN(C)C)[C@H](C)CN([C@H](C)CO)S2(=O)=O", "outcome": "inactive"}, {"smiles": "C[C@@H]1CN([C@H](C)CO)C(=O)c2cc(NC(=O)C3CCCCC3)ccc2O[C@@H]1CN(C)Cc1ccc(-c2ccccc2)cc1", "outcome": "inactive"}, {"smiles": "CN1c2ccc(-c3ccccc3)cc2[C@@H]2[C@@H](CCN2C(=O)CN2CCOCC2)[C@H]1CO", "outcome": "inactive"}, {"smiles": "COCC(=O)Nc1ccc2c(c1)C(=O)N(C)[C@H]1CC[C@H](CC(=O)NCc3ccccc3Cl)O[C@H]1CO2", "outcome": "inactive"}, {"smiles": "N#Cc1ccc(-c2ccc3c(c2)[C@@H]2[C@@H](CCN2S(=O)(=O)c2ccccc2F)[C@H](CO)N3)cc1", "outcome": "inactive"}, {"smiles": "C[C@H](CO)N1C[C@H](C)[C@@H](CN(C)Cc2ccc(-c3ccccc3)cc2)Oc2ccc(NC(=O)C3CCCCC3)cc2C1=O", "outcome": "inactive"}, {"smiles": "O=C(Nc1ccccc1F)N1C[C@@H]2[C@H](c3ccccc31)[C@H](CO)N2C(=O)C1CC1", "outcome": "inactive"}, {"smiles": "O=C(Nc1ccccc1F)N1C[C@H]2[C@@H](c3ccccc31)[C@@H](CO)N2C(=O)C1CC1", "outcome": "inactive"}, {"smiles": "C[C@@H]1CN([C@H](C)CO)C(=O)c2cc(-c3ccccc3)cnc2O[C@@H]1CN(C)C(=O)c1cccc(F)c1", "outcome": "inactive"}, {"smiles": "N#C[C@@H]1[C@H](c2ccccc2C2=CCCCC2)[C@@H](CO)N1S(=O)(=O)c1ccccc1", "outcome": "inactive"}, {"smiles": "C[C@@H]1CN([C@H](C)CO)C(=O)c2cc(NC(=O)C3CCCCC3)ccc2O[C@H]1CN(C)Cc1ccc(-c2ccccc2)cc1", "outcome": "inactive"}, {"smiles": "COc1cccc(S(=O)(=O)N2CC[C@@H]3[C@H]2c2cc(-c4ccc(C#N)cc4)ccc2N[C@@H]3CO)c1", "outcome": "inactive"}, {"smiles": "COc1ccc(CN(C2CCCC2)S(=O)(=O)c2ccc(-n3cnnn3)cc2)cc1OC", "outcome": "inactive"}, {"smiles": "NC(=O)C1=C[C@H](c2coc3ccccc3c2=O)C[C@H](OCCCCO)O1", "outcome": "inactive"}, {"smiles": "C[C@H](CO)N1C[C@H](C)[C@H](CN(C)C(=O)Nc2cccc3ccccc23)Oc2c(NC(=O)Nc3ccc(C(F)(F)F)cc3)cccc2C1=O", "outcome": "inactive"}, {"smiles": "C[C@@H]1CN([C@@H](C)CO)C(=O)c2cc(-c3ccccc3)cnc2O[C@H]1CN(C)C(=O)c1cccc(F)c1", "outcome": "inactive"}, {"smiles": "CCN(Cc1ccncc1)C(=O)c1ccc2c(c1)S(=O)(=O)c1ccccc1C2=O", "outcome": "inactive"}, {"smiles": "CCC(C)(C)NC(=O)C(OC(=O)c1ccco1)c1ccccc1OC", "note": "(configuration not stated)", "outcome": "inactive"}, {"smiles": "C[C@@H]1CN([C@@H](C)CO)C(=O)c2cc(NC(=O)C3CCCCC3)ccc2O[C@@H]1CN(C)Cc1ccc(-c2ccccc2)cc1", "outcome": "inactive"}, {"smiles": "COc1cccc(-c2ccc3c(c2)[C@@H]2[C@@H](CCN2S(=O)(=O)c2cccc(OC)c2)[C@@H](CO)N3)c1", "outcome": "inactive"}]}]}
